# Screening data: PubChem, National Center for Advancing Translational Sciences (NCATS)
# D2 ag-1: D2 dopamine receptor (human) agonism; P14416; HEK293 T-REx D2 cells, calcium flux agonist mode; activation, % at 2 µM; 340,000 tested, 0.53% active; AID 485358;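 active = activation over 3 SD above normal in the single-dose calcium agonist read, cut at about 30% in these data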; also: 0% is about no effect
# Target sequence (P14416 whole entry, looked up): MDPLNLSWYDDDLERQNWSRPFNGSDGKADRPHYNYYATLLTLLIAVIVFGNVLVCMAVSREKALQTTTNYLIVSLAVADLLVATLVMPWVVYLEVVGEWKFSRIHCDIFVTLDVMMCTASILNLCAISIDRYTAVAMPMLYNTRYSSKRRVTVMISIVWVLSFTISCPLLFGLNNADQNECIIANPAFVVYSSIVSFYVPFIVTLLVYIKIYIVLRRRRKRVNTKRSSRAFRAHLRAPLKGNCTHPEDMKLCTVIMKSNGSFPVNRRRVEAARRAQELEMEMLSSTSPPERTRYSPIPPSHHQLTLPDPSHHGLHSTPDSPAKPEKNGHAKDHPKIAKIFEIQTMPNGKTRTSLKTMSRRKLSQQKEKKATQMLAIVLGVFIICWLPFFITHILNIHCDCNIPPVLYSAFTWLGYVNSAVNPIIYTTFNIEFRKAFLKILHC
#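 Tetracycline-induced HEK293 T-REx cells with force-coupled D2 receptor, plated overnight at 30 C, loaded with no-wash calcium dye. After a 10 s baseline, compound was pin-added and calcium flux read kinetically for 180 s; calcium rises flagged agonists.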
# D2 PAM-1: positive allosteric modulators of human D2 dopamine receptor. potentiation, % at 10 µM. HEK293 T-REx D2, calcium flux, EC20 dopamine potentiation. AID 485347. 340,000 tested, 0.34% active;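 active = potentiation over 3 SD above the plate norm, cut at about 30% in these data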; also: 0% is about no effect
#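 Cells plated with tetracycline inducer and held overnight at 30 C; calcium dye loaded 30–90 min at room temperature; baseline taken, compound added and read 180 s; EC20 dopamine then added and read 180 s.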
# D2 PAM-2: human D2 receptor positive allosteric modulation; DiscoveRx D2 beta-arrestin cells, luminescence, 90 min; 100% = 57 uM dopamine signal; P14416; AID 624464; potentiation, % (concentration not given with the values); 360,000 tested, 0.23% active; in the data active = potentiation above about 50%; inconclusive = mostly about 30% to 49%
#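 PathHunter D2 cells, attached overnight at 37 deg C, received compound in DMSO plus dopamine at EC20 (50 nM final) for 90 min at 37 deg C. Beta-arrestin recruitment was read as luminescence after 1 h with detection reagent at ambient temperature.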
# D2 antagonist: antagonizes the human D2 dopamine receptor; P14416; HEK293 TREx D2 cells, calcium flux, dopamine EC80; inhibition, % at 10 µM; 340,000 tested, 2% active; in the data active = inhibition above about 30%; inactive = below that, where a call was filed; also: 0% is about no effect
#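 HEK293 T-REx D2 cells, tet-induced, calcium dye no-wash. Cpd pintool add, 180 s kinetic, then EC80 DA, 180 s kinetic. Ca flux read.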
# D2 ag-2: agonists of human D2 dopamine receptor (beta-arrestin). P14416. DiscoveRx PathHunter D2 beta-arrestin, luminescence, 90 min; 100% = 57 uM dopamine signal. activation, % (concentration not given with the values). 360,000 tested, 0.084% active; in the data active = activation above about 40%; inconclusive = between about 15% and that limit
#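 DiscoveRx PathHunter D2 beta-arrestin cells (2,100/well) attached overnight, then compound-stimulated 90 min at 37 C in HBSS/10 mM HEPES/0.1% Tween-20 buffer; beta-galactosidase complementation read by luminescence after 1 h at ambient temperature. Dopamine 57 uM final (EC100) as control.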
# * = called active by the depositor; ? = inconclusive; . = not tested or not shown. Rows were chosen to be rich in hits. Some 2.4% of all compounds tested hit in one or more screens of this group.
SMILES,D2 ag-1,D2 PAM-1,D2 PAM-2,D2 antagonist,D2 ag-2
COc1ccc(CN2CCNC(=O)C2CC(=O)N(C)C2CCCCC2)cc1OC (stereo unspecified),.,.,-5,.,1
Cc1ccc(S(=O)(=O)Cc2ccc(C(=O)N3CCc4ccccc4C3)o2)cc1,0,58*,-10,-16,1
O=C1NC[C@@H](c2ccccc2)OC(=O)[C@@H](Cc2ccc(F)cc2)CC/C=C/C[C@H]1CC(=O)N(CCO)Cc1ccccc1,.,.,9,.,13
COc1ccc(C2=NN(C(=O)CSc3nc(=O)n4cccc(C)c4n3)C(c3ccc(C)cc3)C2)cc1 (stereo unspecified),1,0,-22,34*,-3
COc1ccc(-c2c(C)nn3c(N4CCN(Cc5ccccc5)CC4)cc(C)nc23)cc1OC,0,31*,-1,26,-5
COc1ccc(C(=O)O/N=C(\N)c2cccc(C)c2)cc1OC,0,9,27,-3,?
Clc1ccc(SCCOCCN2CCCCC2)cc1,0,-26,-21,-12,-1
CC(Sc1nnc(N)s1)C(=O)Nc1ccc2c(c1)OCCO2 (stereo unspecified),-2,0,-7,-9,-1
O=C(NC1CCCCC1)c1ccc2c(c1)OCCO2,-1,0,2,5,2
O=C(CCn1c(=O)[nH]c2ccsc2c1=O)NCc1ccc(F)cc1,1,-2,-9,3,-5
COc1ccccc1-n1nnnc1SCc1ccccc1,-1,-6,-17,12,5
CCOC(=O)C1CCN(C(=O)COC(=O)CSc2ccccc2C)CC1,.,.,1,.,5
CNC(=O)C1CCC(=O)N1Cc1c[nH]c2ccccc12 (stereo unspecified),.,.,-5,.,-5
COc1ccc(CN2CCCC(C(=O)Nc3cccc(-n4cccn4)c3)C2)cc1 (stereo unspecified),0,-24,-33,79*,-1
Cc1ccc(NS(=O)(=O)c2cc(Br)cnc2N)cc1C,0,6,-8,-27,5
COc1ccc(OC)c(N2CC(O)(c3cccs3)[N+]3=C2SCCC3)c1 (stereo unspecified),4,-25,-48,40*,-4
O=C(COC(=O)c1cc(Br)ccc1O)NNC(=O)c1cccs1,-1,-3,-16,9,-2
Cc1cccc(Cn2ncc(Cl)c(Cl)c2=O)c1,-1,12,2,-8,0
CC(=O)N1CCN(c2ccccc2NC(=O)c2cccs2)CC1,0,5,-25,1,1
CCn1c(=O)c2ccccc2n(CC(=O)NC2CCCCC2)c1=O,1,-1,0,42*,0
O=C(CCCN1CCC(C(O)c2ccc(F)cc2)CC1)c1ccc(F)cc1 (stereo unspecified),.,.,-16,.,-5
CCCCCCc1cc2cc(-c3nnc(-c4ccccc4OC)o3)c(=O)oc2cc1O,110*,-1,155*,-43,?
CCOC(=O)CSc1nnc2n(-c3ccccc3)c(=O)c3c4c(sc3n12)COC(C(C)C)C4 (stereo unspecified),1,6,.,.,.
COC(=O)c1cc(NC(=O)c2cccc(Cl)c2)c(=O)oc1/C=C/Nc1cc(C)cc(C)c1,41*,9,.,5,.
Cc1cc2ccc(C)c(C)c2nc1SCC(=O)c1cccs1,2,-8,-7,60*,-3
S=C(Nc1ccccc1Cl)NC1CCN(Cc2ccccc2)CC1,0,-24,-38,85*,1
Cc1ccccc1OCC(=O)Nc1ccccc1-c1ccccc1NC(=O)COc1ccccc1C,0,-3,-20,-1,-4
COc1ccc(OCC(O)CN2C(=O)NC(C)(C)C2=O)cc1 (stereo unspecified),0,-8,-3,31*,-1
COc1ccc(NC(=O)C2CCCO2)cc1Cl (stereo unspecified),0,-14,-4,31*,-2
COc1ccc(C(=O)Oc2ccc3c(c2)OCO3)cc1OC,5,0,3,10,-4
